Data on 38 compounds can be found in PubChem BioAssay (NCI).

This is part of a sample that, as a whole, favours compounds with a hit. Of some 83,000 tested, about 20% had one in any assay.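 A percent growth of 40 corresponds to 60% growth inhibition; 0 means no net growth; -100 means all cells died. Active threshold: below 10.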 Unmarked numbers belong to inactive results. Active and inactive are the calls of the source.

The first assay relates to HOP-62 NSCLC. The assay can be described thus: NCI-60 one-dose screen, 48 h (100 = growth as untreated, 0 = no growth, -100 = all killed). Particulars: 10 µM unless noted.
`COc1ccc(/C=N/Nc2cc(=O)[nH]c3ccc(Cl)cc23)cc1`: the growth is 71.9%.
On to `CCCCCCN(CCCCCC)c1ccc(/C=C2/SC(=O)NC2=O)c(C)c1`, for which the growth is 110%.
As for `CC(=O)Oc1ccccc1C(=O)N=C1[Se]CCCN1C(=O)c1ccccc1OC(C)=O`, the growth was 17.7%.
Take `CC(C)OC(=O)Nc1ccc(-c2nc(-c3cccc(OCCN4CCOCC4)c3)c(-c3ccnc(Br)c3)[nH]2)cc1`: the growth was 28.4%.
As for `Cc1cc2nc3ccc(N=Nc4ccc(N(C)C)cc4)cc3n(-c3ccccc3)c-2cc1=N`, the growth was -55.9% (active).
As for `CCCCn1c(-c2ccc(-c3nc(-c4ccc(Cl)cc4)no3)cc2)nc(-c2ccccc2)c1-c1ccccc1`, the growth was 92.4%.
The same measure, in the same setting: with `Oc1c(I)cc(I)cc1CNCCCN(Cc1ccccn1)Cc1ccccn1` the figure was -52.7% (active); with `C/C(=N/NC(N)=S)c1sc(Nc2cccc(Cl)c2)nc1C`, 102%.
`Cc1nn(-c2ccccc2)c2c1N=c1s/c(=C\c3ccc(C(F)(F)F)cc3)c(=O)n1CN2`: the growth was 87.7%.
Still for that read-out and setting: in the case of `O=C(O)CCC(=O)Nc1nnc(-c2ccccc2)s1` it was 94.2%; in that of `Oc1ccc(Cl)cc1Cc1cc(Cl)cc(Cl)c1O`, 22.9%.
In the case of `O=c1c2cccc(Cl)c2sc2c(NCCCNCCO)nc3ccccc3c12`, the growth is 39.6%.
As for `COc1cc(C2CC(c3cccc(Br)c3)=NN2C(C)=O)cc(OC)c1OC` (stereo unspecified), the growth was 43.7%.
In the case of `COc1ccc(-c2nc(NN)c3c(C)nn(-c4ccc(F)cc4)c3n2)cc1`, the growth was 50.6%.
For the compound `CCOC(=O)NCCc1ccccc1`, the growth was 99.7%.
Regarding `COc1ccccc1/C=C1\Oc2cc(OCCN3CCC(Cc4ccccc4)CC3)ccc2C1=O`, the growth is 103%.
On the same count and under the same terms, in the case of `O=C(COc1ccc(/C=C2\Cc3ccc(Cl)cc3C2=O)cc1)Nc1nc2ccccc2s1` it was 98.2%; in that of `CCc1cccc2c3c(sc12)C(c1ccc(F)cc1)C(C#N)=C(N)O3` (stereo unspecified), 48.7%.
In the case of `Cc1ccc(C(=O)N/N=C/c2cccc([N+](=O)[O-])c2)cn1`, the growth is 98.7%.
Same read-out and setting: in the case of `CCOC(=O)C1=C(N)Oc2c(sc3c(C)cccc23)C1c1ccc(Cl)cc1` (stereo unspecified) it was 31.8%; in that of `COc1ccc(-n2c(N)c(-c3nc4ccccc4[nH]3)cc(C#N)c2=O)cc1`, 90.8%.
The same measure, in the same setting: in the case of `Cc1cc2nc3cc(C)c(N)cc3[n+](-c3ccccc3)c2cc1N` it was 52.7%; in that of `COc1c(N2CC3CCCN(C(C)=O)C3C2)c(F)cc2c(=O)c(C(=O)N[C@H]3C(O)[C@@H](O)C(CO)O[C@H]3O)cn(C3CC3)c12` (stereo partly specified), 103%; in that of `COc1ccc(C2CC(c3ccc(Nc4nc(Nc5ccc(F)cc5)nc(Nc5ccc(Cl)cc5)n4)cc3)=NN2C(C)=O)cc1` (stereo unspecified), 110%.
`O=c1[nH][n+](-c2ccc(Br)cc2)no1`: the growth is 75.5%.
Turning to `O=C(CSc1nccc(Nc2ccc(S(=O)(=O)Nc3nccs3)cc2)n1)c1ccc(C(F)(F)F)cc1`, the growth is 113%.
As for `COc1cc(C2CC(c3ccc(N(C)C)cc3)=NN2C(C)=O)cc(OC)c1OC` (stereo unspecified), the growth was 47.8%.
As to `COc1ccc2c(c1)c(-c1ccc(-c3cn(C)c4ccc(OC)cc34)o1)cn2C`, the growth was 93.2%.
Regarding `COc1ccc(CN2c3ccccc3CCc3ccccc32)cc1F`, the growth is 36.8%.
`CC(=O)N1N=C(c2ccc(Nc3nc(Nc4ccc(F)cc4)nc(Nc4ccc(Cl)cc4)n3)cc2)CC1c1ccc(Cl)cc1` (stereo unspecified): the growth was 84.1%.
On to `COc1ccc(OC)c(/C=C/c2nnc(Nc3ccccc3)o2)c1`, for which the growth is 106%.
`COc1cc2cc(Oc3ccc(NC(=O)Nc4ccc(Cl)c(C(F)(F)F)c4)cc3)c(C)nc2cc1OCCN1CCOCC1`: the growth is 27.6%.
On to `CCOC(=O)C1=C(N)Oc2c(sc3c(C)cccc23)C1c1ccc(F)cc1` (stereo unspecified), for which the growth is 36.2%.
For `NCCCNc1nc2ccccc2c2c(=O)c3cccc(F)c3sc12`, the growth was 48.1%.
As to `CCc1ccc(Oc2c(-c3ccc(OCc4ccc(Cl)cc4)cc3O)n[nH]c2C(F)(F)F)cc1`, the growth is 57.5%.
On to `COc1ccc2sc3c(NCCCNCCO)nc4ccccc4c3c(=O)c2c1`, for which the growth was 77.3%.
The same measure, in the same setting: in the case of `COc1nc2ccccc2cc1-c1nc2c(cnn2-c2ccc(Br)cc2)c(=O)[nH]1` it was 24.4%; in that of `Cc1oc2nc[nH]c(=O)c2c1C(=O)/C=C/c1ccc(Br)cc1`, 12.1%.

The next assay relates to NCI-H460 lung. The description is as above. Particulars: 10 µM unless noted.
On to `COc1ccc(/C=N/Nc2cc(=O)[nH]c3ccc(Cl)cc23)cc1`, for which the growth was 23.9%.
`CCCCCCN(CCCCCC)c1ccc(/C=C2/SC(=O)NC2=O)c(C)c1`: the growth is 81.3%.
In the case of `CC(=O)Oc1ccccc1C(=O)N=C1[Se]CCCN1C(=O)c1ccccc1OC(C)=O`, the growth is 5.16% (active).
Take `CC(C)OC(=O)Nc1ccc(-c2nc(-c3cccc(OCCN4CCOCC4)c3)c(-c3ccnc(Br)c3)[nH]2)cc1`: the growth was 30%.
The same measure, in the same setting: with `Cc1cc2nc3ccc(N=Nc4ccc(N(C)C)cc4)cc3n(-c3ccccc3)c-2cc1=N` the figure was -58.1% (active); with `CCCCn1c(-c2ccc(-c3nc(-c4ccc(Cl)cc4)no3)cc2)nc(-c2ccccc2)c1-c1ccccc1`, 95.6%; with `Oc1c(I)cc(I)cc1CNCCCN(Cc1ccccn1)Cc1ccccn1`, -57.2% (active).
For the compound `C/C(=N/NC(N)=S)c1sc(Nc2cccc(Cl)c2)nc1C`, the growth was 92.9%.
With `Cc1nn(-c2ccccc2)c2c1N=c1s/c(=C\c3ccc(C(F)(F)F)cc3)c(=O)n1CN2`, the growth is 53.8%.
In the case of `O=C(O)CCC(=O)Nc1nnc(-c2ccccc2)s1`, the growth is 104%.
Still for that read-out and setting: with `Oc1ccc(Cl)cc1Cc1cc(Cl)cc(Cl)c1O` the figure was 20.9%; with `O=c1c2cccc(Cl)c2sc2c(NCCCNCCO)nc3ccccc3c12`, -86.2% (active); with `COc1cc(C2CC(c3cccc(Br)c3)=NN2C(C)=O)cc(OC)c1OC` (stereo unspecified), 9.31% (active).
The same measure, in the same setting: in the case of `COc1ccc(-c2nc(NN)c3c(C)nn(-c4ccc(F)cc4)c3n2)cc1` it was 18.8%; in that of `CCOC(=O)NCCc1ccccc1`, 112%; in that of `COc1ccccc1/C=C1\Oc2cc(OCCN3CCC(Cc4ccccc4)CC3)ccc2C1=O`, 93%.
The same measure, in the same setting: in the case of `O=C(COc1ccc(/C=C2\Cc3ccc(Cl)cc3C2=O)cc1)Nc1nc2ccccc2s1` it was 103%; in that of `CCc1cccc2c3c(sc12)C(c1ccc(F)cc1)C(C#N)=C(N)O3` (stereo unspecified), 12.9%; in that of `Cc1ccc(C(=O)N/N=C/c2cccc([N+](=O)[O-])c2)cn1`, 106%.
Consider `CCOC(=O)C1=C(N)Oc2c(sc3c(C)cccc23)C1c1ccc(Cl)cc1` (stereo unspecified), for which the growth was 13.1%.
For `COc1ccc(-n2c(N)c(-c3nc4ccccc4[nH]3)cc(C#N)c2=O)cc1`, the growth was 87.1%.
On to `Cc1cc2nc3cc(C)c(N)cc3[n+](-c3ccccc3)c2cc1N`, for which the growth was 65.6%.
As to `COc1c(N2CC3CCCN(C(C)=O)C3C2)c(F)cc2c(=O)c(C(=O)N[C@H]3C(O)[C@@H](O)C(CO)O[C@H]3O)cn(C3CC3)c12` (stereo partly specified), the growth is 108%.
On to `COc1ccc(C2CC(c3ccc(Nc4nc(Nc5ccc(F)cc5)nc(Nc5ccc(Cl)cc5)n4)cc3)=NN2C(C)=O)cc1` (stereo unspecified), for which the growth is 102%.
On to `O=c1[nH][n+](-c2ccc(Br)cc2)no1`, for which the growth is 28.3%.
For `O=C(CSc1nccc(Nc2ccc(S(=O)(=O)Nc3nccs3)cc2)n1)c1ccc(C(F)(F)F)cc1`, the growth was 107%.
Same read-out and setting: in the case of `COc1cc(C2CC(c3ccc(N(C)C)cc3)=NN2C(C)=O)cc(OC)c1OC` (stereo unspecified) it was 10.8%; in that of `COc1ccc2c(c1)c(-c1ccc(-c3cn(C)c4ccc(OC)cc34)o1)cn2C`, 56.8%.
In the case of `COc1ccc(CN2c3ccccc3CCc3ccccc32)cc1F`, the growth was 6.64% (active).
In the case of `CC(=O)N1N=C(c2ccc(Nc3nc(Nc4ccc(F)cc4)nc(Nc4ccc(Cl)cc4)n3)cc2)CC1c1ccc(Cl)cc1` (stereo unspecified), the growth is 107%.
As to `COc1ccc(OC)c(/C=C/c2nnc(Nc3ccccc3)o2)c1`, the growth was 97.2%.
Consider `COc1cc2cc(Oc3ccc(NC(=O)Nc4ccc(Cl)c(C(F)(F)F)c4)cc3)c(C)nc2cc1OCCN1CCOCC1`, for which the growth is 8.67% (active).
In the case of `CCOC(=O)C1=C(N)Oc2c(sc3c(C)cccc23)C1c1ccc(F)cc1` (stereo unspecified), the growth was 4.3% (active).
Take `NCCCNc1nc2ccccc2c2c(=O)c3cccc(F)c3sc12`: the growth is -57% (active).
With `CCc1ccc(Oc2c(-c3ccc(OCc4ccc(Cl)cc4)cc3O)n[nH]c2C(F)(F)F)cc1`, the growth was 3.21% (active).
Take `COc1ccc2sc3c(NCCCNCCO)nc4ccccc4c3c(=O)c2c1`: the growth is -71.1% (active).
As for `COc1nc2ccccc2cc1-c1nc2c(cnn2-c2ccc(Br)cc2)c(=O)[nH]1`, the growth was 13.6%.
Turning to `Cc1oc2nc[nH]c(=O)c2c1C(=O)/C=C/c1ccc(Br)cc1`, the growth is 3.92% (active).
